The results in this text go back to PubChem BioAssay (NCATS).

Results filed as inconclusive are left out. Active and inactive are the calls of the source. Unless noted, calls come from the whole dose curve.

The target in experiment [1] is Glucocorticoid receptor (Homo sapiens) (UniProt P04150). The experiment can be described thus: qHTS assay for small molecule agonists of glucocorticoid receptor signaling (AID 588532; active = well fitted curve in the direction sought with a large enough effect in the signal ratio, with a control signal flat; the % refers to the signal ratio;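 note: 100% = dexamethasone at 0.1 µM and 0% = DMSO only wells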). The settings on record: HeLa MMTV-bla, beta-lactamase ratio, agonist, 18 h; activation: stronger effect = higher value, percent of dexamethasone control, DMSO zero. Summed up: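 Quantitative HTS using CellSensor MMTV-bla HeLa cells in charcoal/dextran-treated serum; compounds tested up to 92 uM. After 18 h at 37 C, CCF4 dye reported reporter induction.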
In general terms: qHTS replaces the single test concentration by a dilution series.

For experiment [2] the target is unchanged. The experiment can be described thus: qHTS assay for small molecule antagonists of glucocorticoid receptor signaling (AID 588533; active = well fitted inhibition curve with a large enough effect in the signal ratio, with a control signal flat, not every such curve was filed as active; the % refers to the signal ratio;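 note: cells stimulated with 2 nM dexamethasone as agonist; % is set by controls: 0 for no effect and ±100 for the full control effect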). Summed up: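 Antagonist-mode qHTS: compound titrations added to GRE-bla HeLa cells, then dexamethasone 2 nM final; 18 h, 37 C. CCF4 FRET fluorescence normalized to dexamethasone and DMSO; IC50 from Hill fit.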
Experiment [3] in a line: qHTS assay for small molecule antagonists of peroxisome proliferator-activated receptor delta signaling (AID 588535; active = well fitted inhibition curve with a large enough effect in the signal ratio, with a control signal flat, not every such curve was filed as active; the % refers to the signal ratio;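 for max response: cells co-treated with a PPAR-delta agonist as stimulator during compound exposure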). The settings on record: HEK293T PPARd-UAS-bla, beta-lactamase FRET ratio, 18 h; 460 nm channel. In a few lines: (§1)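 Cell-based beta-lactamase assay in antagonist mode: 4000 HEK293T PPAR-delta-UAS-bla cells per well, 5 hr preincubation then 18 hr compound incubation at 37 C. IC50 obtained by Hill equation fitting.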

For experiment [4], the target named is Peroxisome proliferator-activated receptor delta (Homo sapiens) (UniProt Q03181). Described as above. Summed up: as §1
The target of experiment [5] is Peroxisome proliferator-activated receptor gamma (Homo sapiens) (UniProt P37231). The experiment can be described thus: qHTS assay for small molecule agonists of peroxisome proliferator-activated receptor gamma signaling (AID 588536; active = well fitted curve in the direction sought with a large enough effect in the signal ratio, with a control signal flat, not every such curve was filed as active; the % refers to the signal ratio;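 note: 0% = DMSO basal wells and 100% = rosiglitazone at 2 µM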). Summed up: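 HEK293 UAS-bla reporter line, 1% charcoal/dextran FBS; titration, 16 h, 37 C; CCF4 loading 2 h RT; fluorescence 460/530 nm. Normalized to rosiglitazone 2 uM = 100%, DMSO = 0%.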

Experiment [6] has the same target. The experiment can be described thus: qHTS assay for small molecule antagonists of peroxisome proliferator-activated receptor gamma signaling (AID 588537; active = well fitted inhibition curve with a large enough effect in the signal ratio, with a control signal flat, not every such curve was filed as active; the % refers to the signal ratio;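 note: reporter cells co-stimulated with 50 nM rosiglitazone agonist during compound treatment; % of control where 0% means no effect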). In a few lines:
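Inhibitors of agonist-stimulated UAS-bla reporter activity were sought in HEK293 cells; rosiglitazone (50 nM) defined full signal and DMSO baseline. Curves fitted to Hill model gave IC50 and efficacy.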

For experiment [7], the target named is Vitamin D3 receptor (Homo sapiens) (UniProt P11473). Briefly: qHTS assay for small molecule antagonists of vitamin D receptor signaling (AID 588541).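 Note: receptor activated by calcitriol during compound treatment; series mostly up to about 77 µM; % is set by controls: 0 for no effect and ±100 for the full control effect.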 Summed up:
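Antagonist-mode beta-lactamase reporter assay: HEK293T VDR-UAS-bla cells were exposed to titrated compound alongside 1-alpha,25-dihydroxyvitamin D3 at 3 nM final for 16 h. Values were normalized to the 50 nM agonist control and DMSO basal, with IC50 and efficacy from Hill equation fits.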

Experiment [8] has the same target. The experiment can be described thus: qHTS assay for small molecule agonists of vitamin D receptor signaling (AID 588543).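 Note: 0% = DMSO basal and 100% = reference agonist control.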 In a few lines: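 qHTS in agonist mode: compound titrations stimulate a VDR-driven β-lactamase reporter in HEK293T cells over 16 h at 37 °C. Response normalized to 50 nM 1α,25-dihydroxyvitamin D3 = 100%, DMSO = 0%; Hill fitting gives EC50 and maximal response.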

The target in experiment [9] is Retinoic acid receptor RXR-alpha (Homo sapiens) (UniProt P19793). Briefly: qHTS assay for small molecule agonists of retinoid X receptor alpha signaling (AID 588544).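 For activation: 0% = DMSO basal wells and 100% = reference agonist.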
The nature of experiment [10]: qHTS assay for small molecule antagonists of retinoid X receptor alpha signaling (AID 588546; active = well fitted inhibition curve with a large enough effect in the signal ratio, with a control signal flat, not every such curve was filed as active; the % refers to the signal ratio;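 note: cells stimulated with 9-cis-retinoic acid as agonist; % is set by controls: 0 for no effect and ±100 for the full control effect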). The settings on record: HEK293T RXRa-UAS-bla, beta-lactamase ratio, antagonist mode; measured here: W530 green channel, cytotoxicity proxy. Summed up:
(§2)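 Beta-lactamase reporter inhibition, read as CCF4 fluorescence ratio (ex 405, em 460/530 nm) after 2 h at RT. HEK293T UAS-bla cells, 2500/well, were stimulated with 9-cis-RA at 500 or 100 nM final alongside test compound for 18 h at 37 C.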

Experiment [11] has as its target Retinoic acid receptor RXR-alpha (Homo sapiens) (UniProt P19793). Described as above. The settings on record: HEK293T RXRa-UAS-bla, beta-lactamase ratio, antagonist mode. In a few lines: as §2
Experiment [12] can be described thus: qHTS assay for small molecule activators of the p53 signaling pathway (AID 651743; active = well fitted activation curve with a large enough effect in the signal ratio, not every such curve was filed as active; the % refers to the signal ratio; note: series mostly up to about 92 µM; % of control where 0% means no effect). The settings on record: HCT-116 p53RE-bla, beta-lactamase FRET ratio, 16 h; activation: stronger effect = higher value. Summed up:
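Screen for p53 pathway agonists uses stably transfected p53RE-bla HCT-116 cells, 4,000 per well, treated 16 h at 37 C with compounds in DMSO.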

The target of experiment [13] is Peroxisome proliferator-activated receptor alpha (Homo sapiens) (UniProt Q07869). Briefly: qHTS assay for small molecule agonists of the peroxisome proliferator-activated receptor alpha (PPARalpha) signaling pathway (AID 651778; active = well fitted curve in the direction sought with a large enough effect; an effect the other way counts as inactive or inconclusive; note: % of control where 0% means no effect). The settings on record: PathHunter PPARalpha complementation, chemiluminescence, 6 h; max response: stronger effect = higher value. In a few lines:
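Chemiluminescence from complemented enzyme reported PPARalpha activation in cells after 6 hr of compound treatment at 37 C. The detection reagent was incubated for 60 min at room temperature, and compounds were scored as agonists.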

Experiment [14] in a line: qHTS assay for small molecule agonists of the antioxidant response element (ARE) signaling pathway measured by Nrf2-dependant transcriptional activity (AID 720636; active = well fitted curve in the direction sought with a large enough effect in the repeat runs; an effect the other way counts as inactive or inconclusive;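 note: HepG2 cells with an ARE-driven luciferase reporter; % of control where 0% means no effect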). In a few lines: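 Cells: ARE-luc HepG2 with Nrf2-responsive luciferase. Medium contained 1% dialyzed FBS. Compound exposure lasted 16 hr at 37 C and 5% CO2, followed by ONE-Glo luciferase detection.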
Experiment [15] in a line: qHTS assay for small molecule agonists of the antioxidant response element (ARE) signaling pathway measured by Nrf2-dependant transcriptional activity - cell viability counter screen (AID 720653; active = well fitted curve in the direction sought with a large enough effect in the repeat runs; an effect the other way counts as inactive or inconclusive; note: % is set by controls: 0 for no effect and ±100 for the full control effect). The note with it: ARE-bla HepG2 viability, CellTiter-Glo ATP luminescence, 16 h; max response: stronger effect = lower value. Summed up:
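Cytotoxicity counter screen: intracellular ATP quantified by CellTiter-Glo luminescence in the same ARE-bla HepG2 plates, after 16 h compound exposure and a 2 h beta-lactamase substrate step.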

The nature of experiment [16]: qHTS assay for cell viability of HEK293 cells (AID 743288; active = well fitted curve in the direction sought with a large enough effect; an effect the other way counts as inactive or inconclusive; note: % is set by controls: 0 for no effect and ±100 for the full control effect; nearly all actives have a fitted effect of over 50% in size). The settings on record: ATP luminescence (CellTiter-Glo), 18 h; max response: stronger effect = lower value. In a few lines:
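The Tox21 protocol used parental HEK293 cells treated for 18 h at 37 C with compounds delivered by pintool; ATP-coupled luminescence after 30 min at room temperature gave viability.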

The nature of experiment [17]: qHTS assay for cell viability of the p53RE-bla HCT-116 cell line (AID 743292; active = well fitted curve in the direction sought with a large enough effect; an effect the other way counts as inactive or inconclusive; note: nearly all actives have a fitted effect of over 55% in size; note: potency is the fitted concentration of half-maximal effect). Summed up:
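HCT-116 p53RE-bla cells seeded 4,000/well; 5 h at 37 C; compound (DMSO) added; 16 h at 37 C; CellTiter-Glo added, 30 min RT; luminescence read.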

Experiment [18] addresses Nuclear receptor subfamily 1 group I member 2 (Rattus norvegicus) (UniProt Q9R1A7). The experiment can be described thus: qHTS assay for small molecule activators of the rat pregnane X receptor (rPXR) signaling pathway (AID 651751; call rule not given here; note: 0% is about no effect). The note with it: rPXR reporter cells, luciferase (One-Glo), 24 h.
Experiment [19] can be described thus: qHTS assay for small molecule activators of the human pregnane X receptor (PXR) signaling pathway (AID 720659; call rule not given here; note: 0% is about no effect).
Experiment [20] in a line: qHTS assay for small molecule agonists of the antioxidant response element (ARE) signaling pathway (AID 651741; active = well fitted activation curve with a large enough effect in the signal ratio; the % refers to the signal ratio; note: potency is the fitted concentration of half-maximal effect; for activation: % of control where 0% means no effect). In a few lines: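 Seeding 2,000 ARE-bla HepG2 cells per well preceded a 5 h incubation at 37 C/5% CO2 and a 16 h compound exposure at 37 C. Beta-lactamase reporter activity was then quantified by fluorescence after 2 h with LiveBLAzer B/G FRET substrate.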
Experiment [21] in a line: qHTS assay for environmental chemicals that activate the Aryl hydrocarbon Receptor (AhR) signaling pathway (AID 651777; active = well fitted curve in the direction sought with a large enough effect; an effect the other way counts as inactive or inconclusive; note: potency is the fitted concentration of half-maximal effect; nearly all actives have a fitted effect of over 15% in size). The settings on record: 1A2-DRE human hepatoma cells, luciferase, 24 h; activation: stronger effect = higher value. In a few lines: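 1A2-DRE human hepatoma reporter line; 1,200 cells/well; cmpd or DMSO 24 h, 37 C/5% CO2; One-Glo 30 min RT; luciferase lum.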
Experiment [22] concerns the target Peroxisome proliferator-activated receptor delta (Homo sapiens) (UniProt Q03181). The experiment can be described thus: qHTS assay for small molecule agonists of peroxisome proliferator-activated receptor delta signaling (AID 588534).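 Note: 0% = DMSO basal wells and 100% = positive control agonist at 10 µM.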 In a few lines:
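Reporter cells were plated and held 5 hrs at 37 C before compounds were added. After 18 hrs at 37 C, CCF4 dye was loaded for 2 hrs at RT and fluorescence measured.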

Experiment [23] in a line: qHTS assay for small molecule agonists of retinoid X receptor alpha signaling (AID 588544).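 For activation: 0% = DMSO basal wells and 100% = reference agonist.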 The settings on record: HEK293T RXRa-UAS-bla, beta-lactamase reporter, 18 h; 530 nm emission.
For experiment [24], the target named is Thyroid hormone receptor beta (Homo sapiens) (UniProt P10828). Briefly: qHTS assay for small molecule agonists of thyroid hormone receptor beta signaling (AID 588545). Summed up: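 In this cell-based screen, titrated compounds act on HEK 293 cells held in medium with 2% charcoal/dextran FBS, NEAA and pyruvate for 18 hrs at 37 C. Responses are expressed relative to T3 (10 nM) as 100% and basal DMSO as 0%.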

The target is the same in experiment [25]. The experiment can be described thus: qHTS assay for small molecule antagonists of thyroid hormone receptor beta signaling (AID 588547; active = well fitted inhibition curve with a large enough effect in the signal ratio, with a control signal flat, not every such curve was filed as active; the % refers to the signal ratio). The note with it: TR-UAS-bla HEK293, beta-lactamase ratio, antagonist mode, 18 h. In a few lines:
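Inhibition of T3-driven (0.4nM final) beta-lactamase reporter activity was measured over 0.59 nM to 92 uM compound after 18 h at 37 C. The cells were GripTite HEK293 TR-UAS-bla in charcoal/dextran-stripped serum, with CCF4 ratio read-out and IC50 from Hill fits.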

The nature of experiment [26]: qHTS assay for small molecule activators of the nuclear factor-kappa B (NF-kB) signaling pathway (AID 651749; active = well fitted activation curve with a large enough effect in the signal ratio; the % refers to the signal ratio; note: series mostly up to about 77 µM; % of control where 0% means no effect). The note with it: NF-kB-bla ME-180 cells, beta-lactamase FRET ratio, 16 h; activation: stronger effect = higher value. Summed up:
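Stably transfected ME-180 line; NF-kB response element upstream of beta-lactamase. Treatment: compound or DMSO, 16 hr. Detection: fluorescent FRET substrate.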

Sequence of Peroxisome proliferator-activated receptor delta (Homo sapiens) (Q03181 whole entry, looked up): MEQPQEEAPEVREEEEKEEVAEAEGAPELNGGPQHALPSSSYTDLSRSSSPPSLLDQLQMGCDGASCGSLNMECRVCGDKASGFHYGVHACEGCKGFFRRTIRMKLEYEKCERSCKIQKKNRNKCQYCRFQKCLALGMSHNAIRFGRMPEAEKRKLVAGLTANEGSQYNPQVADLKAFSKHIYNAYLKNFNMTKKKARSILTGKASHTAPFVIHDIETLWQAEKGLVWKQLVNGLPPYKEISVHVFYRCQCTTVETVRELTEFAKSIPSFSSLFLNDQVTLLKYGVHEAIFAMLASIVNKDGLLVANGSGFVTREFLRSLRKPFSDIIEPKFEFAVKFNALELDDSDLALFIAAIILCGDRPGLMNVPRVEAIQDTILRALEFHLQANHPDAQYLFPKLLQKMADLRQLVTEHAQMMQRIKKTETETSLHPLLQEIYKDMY
Sequence of Vitamin D3 receptor (Homo sapiens) (P11473 whole entry, looked up): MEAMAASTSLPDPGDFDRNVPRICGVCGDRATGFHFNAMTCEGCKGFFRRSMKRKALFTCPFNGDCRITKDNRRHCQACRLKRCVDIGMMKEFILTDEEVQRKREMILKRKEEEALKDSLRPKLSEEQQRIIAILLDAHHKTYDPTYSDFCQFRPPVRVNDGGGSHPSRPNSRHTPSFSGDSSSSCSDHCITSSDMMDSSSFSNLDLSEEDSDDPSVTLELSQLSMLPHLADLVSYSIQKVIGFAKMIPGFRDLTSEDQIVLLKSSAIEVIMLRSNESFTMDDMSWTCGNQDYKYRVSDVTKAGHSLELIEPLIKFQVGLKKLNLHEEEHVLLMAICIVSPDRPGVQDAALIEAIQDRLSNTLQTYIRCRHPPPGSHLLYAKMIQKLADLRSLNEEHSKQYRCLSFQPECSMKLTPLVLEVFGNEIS
Sequence of Peroxisome proliferator-activated receptor gamma (Homo sapiens) (P37231 whole entry, looked up): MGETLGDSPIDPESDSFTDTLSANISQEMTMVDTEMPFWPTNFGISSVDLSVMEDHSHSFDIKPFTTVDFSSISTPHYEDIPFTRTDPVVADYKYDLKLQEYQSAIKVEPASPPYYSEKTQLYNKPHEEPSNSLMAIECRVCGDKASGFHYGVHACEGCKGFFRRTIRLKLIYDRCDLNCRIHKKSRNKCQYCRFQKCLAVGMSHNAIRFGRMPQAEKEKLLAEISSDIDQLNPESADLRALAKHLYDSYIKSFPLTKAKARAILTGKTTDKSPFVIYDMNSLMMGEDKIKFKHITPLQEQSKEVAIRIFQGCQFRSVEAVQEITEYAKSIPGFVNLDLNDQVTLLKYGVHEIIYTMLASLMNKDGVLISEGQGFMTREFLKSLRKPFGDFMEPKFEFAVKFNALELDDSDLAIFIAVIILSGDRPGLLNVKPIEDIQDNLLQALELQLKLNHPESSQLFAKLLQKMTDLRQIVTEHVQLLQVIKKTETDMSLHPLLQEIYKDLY
Sequence of Retinoic acid receptor RXR-alpha (Homo sapiens) (P19793 whole entry, looked up): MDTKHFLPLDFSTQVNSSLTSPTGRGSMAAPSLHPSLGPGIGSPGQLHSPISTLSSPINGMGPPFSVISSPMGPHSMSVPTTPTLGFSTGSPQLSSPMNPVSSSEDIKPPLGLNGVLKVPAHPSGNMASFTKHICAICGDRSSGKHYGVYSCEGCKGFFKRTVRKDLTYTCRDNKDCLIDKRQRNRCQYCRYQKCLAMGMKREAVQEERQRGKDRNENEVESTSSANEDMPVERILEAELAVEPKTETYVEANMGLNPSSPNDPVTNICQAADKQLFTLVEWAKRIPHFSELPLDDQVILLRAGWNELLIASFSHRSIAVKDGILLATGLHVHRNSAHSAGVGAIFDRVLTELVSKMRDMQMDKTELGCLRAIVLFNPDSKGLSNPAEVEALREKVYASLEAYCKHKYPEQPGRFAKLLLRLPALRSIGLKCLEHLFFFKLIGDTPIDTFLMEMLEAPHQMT
Sequence of Peroxisome proliferator-activated receptor alpha (Homo sapiens) (Q07869 whole entry, looked up): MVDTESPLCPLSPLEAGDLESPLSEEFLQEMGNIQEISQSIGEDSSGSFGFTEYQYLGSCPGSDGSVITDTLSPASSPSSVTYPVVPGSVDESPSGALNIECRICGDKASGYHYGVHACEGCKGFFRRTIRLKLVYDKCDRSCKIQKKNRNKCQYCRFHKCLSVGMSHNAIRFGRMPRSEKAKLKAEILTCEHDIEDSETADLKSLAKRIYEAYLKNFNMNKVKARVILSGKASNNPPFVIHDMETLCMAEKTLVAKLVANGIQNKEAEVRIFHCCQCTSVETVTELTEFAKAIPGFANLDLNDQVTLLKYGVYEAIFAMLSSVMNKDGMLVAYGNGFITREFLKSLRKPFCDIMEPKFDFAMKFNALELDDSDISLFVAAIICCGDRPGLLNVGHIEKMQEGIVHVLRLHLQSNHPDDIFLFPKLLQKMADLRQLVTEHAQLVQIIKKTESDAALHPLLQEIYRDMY
Sequence of Glucocorticoid receptor (Homo sapiens) (P04150 whole entry, looked up): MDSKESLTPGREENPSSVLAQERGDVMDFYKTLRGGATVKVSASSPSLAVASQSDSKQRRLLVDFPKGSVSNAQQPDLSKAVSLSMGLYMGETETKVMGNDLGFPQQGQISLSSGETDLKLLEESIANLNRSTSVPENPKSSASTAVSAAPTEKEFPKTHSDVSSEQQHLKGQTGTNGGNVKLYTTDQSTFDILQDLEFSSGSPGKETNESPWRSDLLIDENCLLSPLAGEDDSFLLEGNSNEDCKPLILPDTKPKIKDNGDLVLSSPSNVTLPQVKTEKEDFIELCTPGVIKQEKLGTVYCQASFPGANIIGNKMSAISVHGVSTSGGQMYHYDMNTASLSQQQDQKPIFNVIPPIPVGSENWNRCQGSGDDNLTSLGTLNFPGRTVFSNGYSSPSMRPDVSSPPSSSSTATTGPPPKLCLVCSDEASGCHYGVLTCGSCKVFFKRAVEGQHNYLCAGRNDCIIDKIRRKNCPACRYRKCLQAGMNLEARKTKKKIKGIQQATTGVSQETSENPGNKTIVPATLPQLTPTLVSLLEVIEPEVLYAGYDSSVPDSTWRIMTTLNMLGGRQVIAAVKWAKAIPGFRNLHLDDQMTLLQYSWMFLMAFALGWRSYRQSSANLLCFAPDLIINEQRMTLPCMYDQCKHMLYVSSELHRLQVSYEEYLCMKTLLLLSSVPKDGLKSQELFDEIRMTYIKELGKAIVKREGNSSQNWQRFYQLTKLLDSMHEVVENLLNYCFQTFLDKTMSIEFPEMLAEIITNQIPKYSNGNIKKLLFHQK
Sequence of Thyroid hormone receptor beta (Homo sapiens) (P10828 whole entry, looked up): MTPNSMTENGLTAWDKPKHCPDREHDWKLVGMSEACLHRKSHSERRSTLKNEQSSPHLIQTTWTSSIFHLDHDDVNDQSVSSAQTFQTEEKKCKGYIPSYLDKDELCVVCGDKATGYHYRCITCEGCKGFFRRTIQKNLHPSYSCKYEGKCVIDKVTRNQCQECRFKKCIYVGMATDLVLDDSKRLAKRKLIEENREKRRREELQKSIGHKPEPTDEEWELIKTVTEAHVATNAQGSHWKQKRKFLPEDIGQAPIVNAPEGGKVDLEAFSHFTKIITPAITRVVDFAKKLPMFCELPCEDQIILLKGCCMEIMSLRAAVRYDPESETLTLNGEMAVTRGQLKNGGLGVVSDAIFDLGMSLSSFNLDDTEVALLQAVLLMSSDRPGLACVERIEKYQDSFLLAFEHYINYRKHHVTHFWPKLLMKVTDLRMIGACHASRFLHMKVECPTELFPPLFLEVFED
Sequence of Nuclear receptor subfamily 1 group I member 2 (Rattus norvegicus) (Q9R1A7 whole entry, looked up): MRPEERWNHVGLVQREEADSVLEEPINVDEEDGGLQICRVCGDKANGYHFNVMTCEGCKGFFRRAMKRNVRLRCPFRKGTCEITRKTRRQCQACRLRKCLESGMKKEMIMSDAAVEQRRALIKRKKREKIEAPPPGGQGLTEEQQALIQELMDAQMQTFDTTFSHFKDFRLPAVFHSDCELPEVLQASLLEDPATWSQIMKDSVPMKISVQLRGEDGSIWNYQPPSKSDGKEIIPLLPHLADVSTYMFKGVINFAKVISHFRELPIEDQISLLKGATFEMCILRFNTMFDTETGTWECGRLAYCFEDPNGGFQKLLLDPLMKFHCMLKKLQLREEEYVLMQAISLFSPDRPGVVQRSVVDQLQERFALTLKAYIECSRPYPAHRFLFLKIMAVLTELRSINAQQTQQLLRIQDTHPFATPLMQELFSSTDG

Regarding `[CH3][Sn]([Cl])([Cl])[Cl]`, the activation in experiment [1] was -3.55% (inactive); in experiment [12], -2.75% (inactive). For the same molecule, the Potency result in [2], in [4], in [5], in [6], in experiment [7] and in experiment [9] was “inactive” in each case. For the same molecule, the Potency entry in experiment [14] and in [17] was “inactive” in each case. Further, the max response in experiment [3] was -4.62%; in experiment [10], -11%; in [11], -14.8% (inactive); in experiment [13], 0.635% (inactive); in [15], -16% (inactive); in experiment [16], -18.6% (inactive). Moreover, in experiment [18], the max response was -7.26% (inactive). Further, the molecule was called inactive in [8] and in [19].

Consider `O=C1C(Cl)=C(Cl)C(=O)c2ccccc21`, for which, in experiment [1], the activation was -5.64% (inactive). Moreover, the molecule was classed as inactive in [8] and in experiment [19]. Moreover, the Potency in experiment [20] was 2.73 µM (active); in experiment [21], 50.1 µM (active); in [17], 50.1 µM (active). In addition, in experiment [13], the max response was -10.7% (inactive).

With `CCN(CC)c1cccc(O)c1`, the result in experiment [22] was inactive.

Regarding `NC(=O)CCCCC(N)=O`, the outcome in [22] was inactive.

Consider `Cc1cc(C)c(N)c(Cl)c1`, for which, in experiment [22], the result was inactive.

For `COc1cc(OC)nc(Sc2cccc(Cl)c2C(=O)O)n1`, the activation in [1] was 5.02% (inactive); in experiment [12], -0.496% (inactive); in experiment [26], 0.833% (inactive). In addition, the Potency entry in experiment [2], in experiment [5], in experiment [6], in experiment [7], in experiment [9] and in experiment [24] was “inactive” in each case. For the same molecule, the Potency result in experiment [20], in experiment [14] and in [17] was “inactive” each time. The molecule was called inactive in experiment [8] and in experiment [19]. Besides, the max response in experiment [23] was -16.4%; in experiment [10], -2.85%; in [13], -1.08% (inactive); in experiment [15], -2.11% (inactive); in [16] it was -8.52% (inactive); in experiment [18], 3.18% (inactive). For the same molecule, the activity change % (negative = inhibition) in experiment [25] was 6.23% (inactive).
